In PubChem BioAssay AID1159580 (chemical genetic matrix, 2015):
Where “and” joins values, the source holds several entries; their conditions need not be identical. Equal values may be shown once. The campaign covered roughly 5,500 compounds. About 2,000 (36%) were called active. Roughly 18% stayed inconclusive and do not appear here. Cut-off read from the data, not from the text of the source: active = normalized growth mostly below about 0.91 (no sharp cut-off); inconclusive = no clear call, values can overlap the other calls; inactive = mostly above about 0.92. The list shows a part of the results.

Test: chemical genetic growth profiling, strain panel (AID 1159580);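 note: tested at 20 µM; growth read once vehicle control cultures reached saturation at 30 °C; 1 = growth at the plate median or of vehicle wells; lower values mean less growth of the strain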
Conditions: S. cerevisiae deletion strains, growth OD

Measured: normalized growth

NC(=O)CC[C@@H](N)C(=O)O
inactive: locus YAL021C, strain ccr4, stronger effect = lower value 1.02 | locus YAL026C, strain drs2, stronger effect = lower value 1.05 | locus YAL030W, strain snc1, stronger effect = lower value 1.04 | locus YBL061C, strain skt5, stronger effect = lower value 1.03 | locus YBR009C, strain hhf1, stronger effect = lower value 1.03 | locus YBR021W, strain FUR4, stronger effect = lower value 1.04 | locus YBR023C, strain chs3, stronger effect = lower value 1.03 | locus YBR171W, strain sec66, stronger effect = lower value 1.05 | locus YBR229C, strain ROT2, stronger effect = lower value 1.01 | locus YBR231C, strain swc5, stronger effect = lower value 1.02 | locus YBR279W, strain paf1, stronger effect = lower value 1.02 | locus YCL011C, strain gbp2, stronger effect = lower value 1.02 | locus YCL016C, strain dcc1, stronger effect = lower value 1.02 | locus YCL029C, strain bik1, stronger effect = lower value 1.01 | locus YCL061C, strain MRC1, stronger effect = lower value 1.02 | locus YCL069W, strain vba3, stronger effect = lower value 1.02 | locus YCR088W, strain abp1, stronger effect = lower value 1.03 | locus YDL005C, strain med2, stronger effect = lower value 1.04 | locus YDL035C, strain GPR1, stronger effect = lower value 1.06 | locus YDL040C, strain nat1, stronger effect = lower value 1.02 | locus YDL074C, strain BRE1, stronger effect = lower value 1.09 | locus YDL101C, strain DUN1, stronger effect = lower value 1.02 | locus YDL185W, strain tfp1, stronger effect = lower value 1.01 | locus YDL192W, strain arf1, stronger effect = lower value 1.03 | locus YDR001C, strain nth1, stronger effect = lower value 1.02 | locus YDR069C, strain doa4, stronger effect = lower value 1.03 | locus YDR101C, strain arx1, stronger effect = lower value 1.01 | locus YDR137W, strain rgp1, stronger effect = lower value 1.06 | locus YDR159W, strain sac3, stronger effect = lower value 1.08 | locus YDR162C, strain NBP2, stronger effect = lower value 1.05 | locus YDR195W, strain ref2 1.01 | locus YDR297W, strain sur2, stronger effect = lower value 1.02 | locus YDR318W, strain mcm21, stronger effect = lower value 0.996 | locus YDR334W, strain swr1, stronger effect = lower value 1.03 | locus YDR335W, strain msn5, stronger effect = lower value 1.04 | locus YDR388W, stronger effect = lower value 0.993 | locus YDR392W, strain spt3, stronger effect = lower value 0.937 | locus YDR502C, strain sam2, stronger effect = lower value 1.02 | locus YEL003W, strain gim4, stronger effect = lower value 1.02 | locus YEL037C, strain rad23, stronger effect = lower value 1.03 | locus YEL061C, strain CIN8 (second series), stronger effect = lower value 1.02 | locus YEL061C, strain CIN8, stronger effect = lower value 1.02 | locus YER015W, strain faa2, stronger effect = lower value 1.03 | locus YER016W, strain bim1, stronger effect = lower value 1.02 | locus YER110C, stronger effect = lower value 0.996 | locus YER111C, strain swi4, stronger effect = lower value 1.02 | locus YER155C, strain BEM2 (second series), stronger effect = lower value 0.971 | locus YER155C, strain BEM2, stronger effect = lower value 1.01 | locus YER167W, strain BCK2, stronger effect = lower value 1.02 | locus YFR010W, strain ubp6, stronger effect = lower value 1.05 | locus YGL078C, strain dbp3, stronger effect = lower value 1.03 | locus YGL086W, strain mad1, stronger effect = lower value 1.02 | locus YGL167C, strain pmr1, stronger effect = lower value 1.04 | locus YGL173C, strain kem1, stronger effect = lower value 1.04 | locus YGL227W, strain vid30, stronger effect = lower value 1.02 | locus YGL240W, strain doc1, stronger effect = lower value 1.02 | locus YGL248W, strain PDE1, stronger effect = lower value 1.02 | locus YGL253W, strain hxk2, stronger effect = lower value 1.06 | locus YGR078C, strain PAC10, stronger effect = lower value 1.04 | locus YGR135W, strain pre9, stronger effect = lower value 1.02 | locus YGR252W, strain gcn5, stronger effect = lower value 1.14 | locus YHR013C, strain ard1, stronger effect = lower value 1.07 | locus YHR027C, strain rpn1, stronger effect = lower value 1.04 | locus YHR030C, strain SLT2, stronger effect = lower value 1.02 and 1.05 | locus YHR079C, strain IRE1 (second series), stronger effect = lower value 0.987 | locus YHR079C, strain IRE1, stronger effect = lower value 1.03 | locus YHR094C, strain hxt1, stronger effect = lower value 0.984 | locus YHR129C, strain ARP1, stronger effect = lower value 1.03 | locus YHR142W, strain chs7, stronger effect = lower value 1.05 | locus YHR200W, strain rpn10, stronger effect = lower value 1 | locus YIL066C, strain RNR3, stronger effect = lower value 1.05 | locus YIL073C, strain SPO22, stronger effect = lower value 1.13 | locus YIL125W, strain kgd1, stronger effect = lower value 1.02 | locus YIR030C, strain dcg1, stronger effect = lower value 0.998 | locus YJL092W, strain hpr5, stronger effect = lower value 1.03 | locus YJL095W, strain BCK1 (second series), stronger effect = lower value 1.02 | locus YJL095W, strain BCK1, stronger effect = lower value 1.05 and 1.04 | locus YJL115W, strain asf1, stronger effect = lower value 1.02 | locus YJL129C, strain trk1, stronger effect = lower value 1.07 | locus YJL134W, strain LCB3, stronger effect = lower value 1.01 | locus YJL154C, strain vps35, stronger effect = lower value 1.02 | locus YJL164C, strain tpk1, stronger effect = lower value 1.03 | locus YJL166W, strain qcr8, stronger effect = lower value 1.04 | locus YJL168C, strain set2, stronger effect = lower value 0.989 | locus YJL187C, strain SWE1 (second series), stronger effect = lower value 1.03 | locus YJL187C, strain SWE1, stronger effect = lower value 1.06 | locus YJR043C, strain POL32, stronger effect = lower value 1.04 | locus YJR066W, strain TOR1, stronger effect = lower value 1 | locus YKL009W, strain mrt4, stronger effect = lower value 1.08 | locus YKL068W, stronger effect = lower value 1.02 | locus YKL085W, strain MDH1 (second series), stronger effect = lower value 1.01 | locus YKL085W, strain MDH1, stronger effect = lower value 1.01 | locus YKL160W, strain elf1, stronger effect = lower value 1.02 | locus YKR001C, strain vps1, stronger effect = lower value 1.05 | locus YKR026C, strain gcn3, stronger effect = lower value 1.03 | locus YKR091W, strain srl3, stronger effect = lower value 1.03 | locus YLL001W, strain dnm1, stronger effect = lower value 1 | locus YLL026W, stronger effect = lower value 1.03 | locus YLL041C, strain sdh2, stronger effect = lower value 1.02 | locus YLR027C, strain aat2, stronger effect = lower value 1.02 | locus YLR039C, strain RIC1, stronger effect = lower value 1.11 | locus YLR058C, strain SHM2, stronger effect = lower value 1.02 | locus YLR102C, strain apc9, stronger effect = lower value 0.98 | locus YLR113W, strain HOG1, stronger effect = lower value 1.02 | locus YLR221C, strain rsa3, stronger effect = lower value 1.04 | locus YLR258W, strain gsy2, stronger effect = lower value 1.02 | locus YLR262C, strain YPT6 (second series), stronger effect = lower value 1.05 | locus YLR262C, strain YPT6, stronger effect = lower value 1.1 | locus YLR268W, strain sec22, stronger effect = lower value 1.05 | locus YLR320W, strain mms22, stronger effect = lower value 1.04 | locus YLR330W, strain CHS5, stronger effect = lower value 1.03 | locus YLR342W, strain FKS1 (second series), stronger effect = lower value 1.07 | locus YLR342W, strain FKS1, stronger effect = lower value 1.03 | locus YLR357W, strain rsc2, stronger effect = lower value 1.05 | locus YLR370C, strain arc18, stronger effect = lower value 1.03 | locus YLR371W, strain rom2, stronger effect = lower value 0.993 | locus YLR384C, strain iki3, stronger effect = lower value 1.02 | locus YLR418C, strain cdc73, stronger effect = lower value 1.07 | locus YML016C, strain PPZ1, stronger effect = lower value 1.01 | locus YML032C, strain rad52, stronger effect = lower value 1.02 | locus YML120C, strain ndi1, stronger effect = lower value 1.03 | locus YML124C, strain tub3, stronger effect = lower value 1.01 | locus YMR058W, strain fet3, stronger effect = lower value 1.04 | locus YMR078C, strain ctf18, stronger effect = lower value 0.988 | locus YMR125W, strain sto1, stronger effect = lower value 1.03 | locus YMR129W, stronger effect = lower value 1.02 | locus YMR205C, strain PFK2, stronger effect = lower value 1.04 | locus YMR223W, strain ubp8, stronger effect = lower value 1.02 | locus YMR231W, strain pep5, stronger effect = lower value 1.03 | locus YMR263W, strain SAP30, stronger effect = lower value 1.02 | locus YMR307W, strain GAS1, stronger effect = lower value 1.13 | locus YNL067W, strain RPL9B, stronger effect = lower value 1.03 | locus YNL071W, strain lat1, stronger effect = lower value 1.03 | locus YNL153C, strain GIM3, stronger effect = lower value 1.02 | locus YNL183C, strain NPR1, stronger effect = lower value 1.01 | locus YNL209W, strain ssb2, stronger effect = lower value 1.02 | locus YNL233W, strain BNI4, stronger effect = lower value 1.03 | locus YNL248C, strain rpa49, stronger effect = lower value 1.05 | locus YNL250W, strain rad50, stronger effect = lower value 1.03 | locus YNL271C, strain bni1, stronger effect = lower value 1.02 | locus YNL298W, strain CLA4, stronger effect = lower value 1.02 | locus YNL307C, strain MCK1, stronger effect = lower value 0.995 | locus YNL322C, strain KRE1 (second series), stronger effect = lower value 1.02 | locus YNL322C, strain KRE1, stronger effect = lower value 1.02 | locus YNR049C, strain mso1, stronger effect = lower value 1.04 | locus YNR052C, strain pop2, stronger effect = lower value 1.03 | locus YOL012C, strain htz1 1.02 | locus YOL147C, strain pex11, stronger effect = lower value 1 | locus YOR001W, strain rrp6, stronger effect = lower value 1.04 | locus YOR061W, strain CKA2, stronger effect = lower value 1.02 | locus YOR069W, strain VPS5, stronger effect = lower value 1.01 | locus YOR070C, strain gyp1, stronger effect = lower value 1.01 | locus YOR080W, strain dia2, stronger effect = lower value 1.03 | locus YOR083W, strain WHI5, stronger effect = lower value 1.01 | locus YOR106W, strain vam3, stronger effect = lower value 1.06 | locus YOR136W, strain idh2, stronger effect = lower value 1.02 | locus YOR144C, strain elg1, stronger effect = lower value 1 | locus YOR184W, strain ser1, stronger effect = lower value 1.05 | locus YOR231W, strain MKK1, stronger effect = lower value 1.03 | locus YOR265W, strain rbl2, stronger effect = lower value 1.02 | locus YOR270C, strain vph1, stronger effect = lower value 1.1 | locus YOR290C, strain snf2, stronger effect = lower value 1.03 | locus YOR316C, strain cot1, stronger effect = lower value 0.987 | locus YPL051W, strain arl3, stronger effect = lower value 1 | locus YPL078C, strain atp4, stronger effect = lower value 1.01 | locus YPL106C, strain sse1, stronger effect = lower value 1.01 | locus YPL240C, strain hsp82, stronger effect = lower value 1.02 | locus YPL241C, strain CIN2, stronger effect = lower value 1.01 | locus YPL256C, strain CLN2, stronger effect = lower value 1.05 | locus YPR119W, strain clb2, stronger effect = lower value 0.991 | locus YPR141C, strain kar3, stronger effect = lower value 1.01 | locus YPR163C, strain tif3, stronger effect = lower value 0.99 | locus YPR167C, strain met16, stronger effect = lower value 1 | strain wtn01, stronger effect = lower value 1.06
